Experiments:
Conditions in all cases: concentration: 1 μM, replicates: in singlicate; n = 1
[1] = tested on: TSSK3
[2] = tested on: TTK
[3] = tested on: TXK
[4] = tested on: TYK2(JH1domain-catalytic)
[5] = tested on: TYK2(JH2domain-pseudokinase)
[6] = tested on: TYRO3
[7] = tested on: ULK1
[8] = tested on: ULK2
[9] = tested on: ULK3
[10] = tested on: T1, VEGFR2
T1 construct: gene KDR

[11] = tested on: T2, VPS34
T2 construct: gene PIK3C3

[12] = tested on: VRK2
[13] = tested on: WEE1
[14] = tested on: WEE2
[15] = tested on: WNK1
[16] = tested on: WNK2
[17] = tested on: WNK3
[18] = tested on: WNK4
[19] = tested on: T3, YANK1
T3 construct: gene STK32A

[20] = tested on: T4, YANK2
T4 construct: gene STK32B
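Further: KINOMEscan kinase panel screen.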

Row | Compound | %Inh [1] [%] | %Inh [2] [%] | %Inh [3] [%] | %Inh [4] [%] | %Inh [5] [%] | %Inh [6] [%] | %Inh [7] [%] | %Inh [8] [%] | %Inh [9] [%] | %Inh [10] [%] | %Inh [11] [%] | %Inh [12] [%] | %Inh [13] [%] | %Inh [14] [%] | %Inh [15] [%] | %Inh [16] [%] | %Inh [17] [%] | %Inh [18] [%] | %Inh [19] [%] | %Inh [20] [%]
1 | O=C(NOCC1CC1)c1ccc(F)c(F)c1Nc1ccc(I)cc1Cl | 0 | 0 | 0 | 0 | 0 | 0 | 0 | 0 | 0 | 0 | 0 | 0 | 0 | 0 | 0 | 0 | 0 | 0 | 6 | 0
2 | Nc1nccc(-c2c(-c3ccc(F)cc3)ncn2C2CCN(CC(F)(F)F)CC2)n1 [SB-236560] | 67 | 0 | 0 | 14 | 82 | 0 | 0 | 30 | 10 | 0 | 58 | 31 | 0 | 0 | 0 | 17 | 35 | 0 | 22 | 0
3 | O=c1cc(N2CCOCC2)nc2n(Cc3cccc(C(F)(F)F)c3)ccn12 [GSK2297543] | 15 | 12 | 0 | 0 | 0 | 0 | 0 | 0 | 9 | 13 | 93.9 | 0 | 6 | 10 | 2 | 0 | 19 | 22 | 0 | 0
4 | NS(=O)(=O)c1cccc(-c2ccc3nccc(-c4cccc(S(N)(=O)=O)c4)c3c2)c1 [GW867253] | 0 | 0 | 5 | 0 | 39 | 0 | 12 | 81 | 18 | 4 | 78 | 12 | 0 | 0 | 7 | 0 | 0 | 0 | 0 | 0
5 | O=c1cc(N2CCOCC2)nc2n(Cc3cccc(F)c3)ccn12 [GSK2297430] | 0 | 0 | 4 | 13 | 2 | 12 | 0 | 0 | 0 | 0 | 93.9 | 0 | 0 | 9 | 0 | 12 | 8 | 3 | 7 | 14
6 | COC(=O)Nc1nc2cc(Oc3ccc(NC(=O)Nc4cc(F)ccc4F)cc3)ccc2[nH]1.Cl [GW701424] | 8 | 0 | 88 | 30 | 46 | 0 | 0 | 0 | 7 | 68 | 0 | 30 | 1 | 9 | 12 | 0 | 48 | 58 | 0 | 0
7 | Cc1nnc(-c2ccc3occ(-c4ccc(C(C)O)cc4)c3c2)o1 (stereo not drawn) | 1 | 8 | 4 | 0 | 2 | 6 | 1 | 2 | 6 | 0 | 18 | 0 | 8 | 7 | 0 | 0 | 0 | 0 | 5 | 2
8 | Cc1ccc(C(=O)NCC(N)=O)cc1-n1c(C)cc(OCc2ccc(F)cc2F)c(Br)c1=O | 0 | 35 | 21 | 0 | 0 | 3 | 0 | 0 | 2 | 0 | 0 | 0 | 3 | 17 | 0 | 5 | 0 | 0 | 0 | 10
9 | O=c1cc(N2CCOCC2)nc2n(Cc3cccc4ccccc34)ccn12 [GSK2333389] | 0 | 10 | 0 | 24 | 10 | 0 | 14 | 7 | 7 | 0 | 98 | 0 | 13 | 12 | 2 | 0 | 0 | 0 | 1 | 0
10 | O=C(NCCNc1ccnc(Nc2ccc(F)cc2)n1)Nc1ccccc1F [GSK1379880] | 12 | 0 | 1 | 24 | 17 | 0 | 19 | 0 | 28 | 0 | 0 | 0 | 13 | 3 | 0 | 0 | 4 | 41 | 2 | 0
11 | Cc1ccc(NC(=O)c2ccnc(N3CCN(C)CC3)c2)cc1-c1ccc(C(=O)NCC2CC2)cc1 [GW775604] | 0 | 0 | 0 | 100 | 0 | 0 | 0 | 100 | 0 | 0 | 0 | 17 | 0 | 0 | 0 | 0 | 0 | 0 | 0 | 1
12 | COc1cc2ncn(-c3cc(OCc4sccc4Cl)c(C(N)=O)s3)c2cc1OC [GSK448459] | 10 | 5 | 0 | 22 | 19 | 0 | 17 | 0 | 19 | 0 | 60 | 5 | 4 | 5 | 19 | 45 | 60 | 31 | 11 | 0
13 | O=C(Nc1cccc(-c2nn3ncccc3c2-c2ccnc(Nc3cccc(C(F)(F)F)c3)n2)c1)c1c(F)cccc1F [GSK299495] | 18 | 6 | 76 | 22 | 39 | 87 | 0 | 0 | 7 | 29 | 0 | 20 | 2 | 24 | 15 | 0 | 44 | 27 | 0 | 15
14 | COCCNC(=O)c1ccc(-c2cc(C(=O)NC3CC3)cc(F)c2C)cc1 [GW868318] | 24 | 0 | 18 | 9 | 33 | 21 | 46 | 37 | 47 | 16 | 9 | 37 | 3 | 5 | 31 | 0 | 23 | 21 | 1 | 25
15 | Cc1c2ccc(N(C)c3ccnc(Nc4cccc(S(N)(=O)=O)c4)n3)cc2nn1Cc1ccccc1.Cl.Cl [GW787226] | 0 | 35 | 17 | 16 | 0 | 0 | 3 | 0 | 6 | 99.2 | 0 | 0 | 0 | 6 | 0 | 0 | 0 | 0 | 0 | 0

— publication PMC5540273 (PLoS ONE, 2017)
